Test results: PubChem BioAssay (EPA / NIEHS)
Activity calls are given as the source filed them. Rule for the calls: active = hit-call score of the fitted dose curve at least 0.9, where 1 is the maximum; inactive = score below 0.9.

What follows are compounds tested on Cyclin Dependent Kinase Inhibitor 1A (CDKN1A), CDKN1A (gene 1026) (assay: LTEA_HepaRG_CDKN1A: Life Technologies and Expression Analysis (LTEA) Assay for Cyclin Dependent Kinase Inhibitor 1A (CDKN1A) using HepaRG (AID 2283450)). Details: mRNA level, 48 h; actives raise or lower the signal.
In short: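 Differentiated HepaRG cells in serum-free induction medium, exposed 48 h in duplicate to eight half-log concentrations up to 100 uM in 0.5% DMSO. mRNA measured by TaqMan qRT-PCR, normalized to ACTB, GAPDH, POLR2A; bidirectional fit versus DMSO.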

SMILES	outcome	AC50
CC1=C2C[C@H]3[C@@H](CC=C4C[C@@H](O)CC[C@@]43C)[C@@H]2CC[C@]12O[C@@H]1C[C@H](C)CN[C@H]1[C@H]2C	inactive	
CC#Cc1cc(C)nc(Nc2ccccc2)n1		80.1 µM (active)
CCC(C)(c1ccc(O)cc1)c1ccc(O)cc1	inactive	
Cc1ccccc1CO[C@@H]1C[C@@]2(C(C)C)CC[C@]1(C)O2	inactive	
CCC(=O)O[C@H]1CC[C@H]2[C@@H]3CCC4=CC(=O)CC[C@]4(C)[C@H]3CC[C@]12C	inactive	
CCCCCCCCCc1ccc(O)cc1	inactive	
ClC(Cl)=C(c1ccc(Cl)cc1)c1ccc(Cl)cc1	inactive	
O=S(=O)(O)C(F)(F)C(F)(F)C(F)(F)C(F)(F)C(F)(F)C(F)(F)F	inactive	
Cc1cc(O)ccc1Cl	inactive	
O=C(O)C(F)(F)C(F)(F)C(F)(F)C(F)(F)C(F)(F)C(F)(F)C(F)(F)C(F)(F)F		79.9 µM (active)
COS(=O)(=O)OC	inactive	
N#Cc1ccc(N(CC(N)=O)CC(F)(F)F)cc1C(F)(F)F	inactive	
CCC(C)(CC)c1cc(NC(=O)c2c(OC)cccc2OC)on1	inactive	
O=C(N[C@H]1CN2CCC1CC2)c1cc2ccoc2cn1	inactive	
C1CC2OC2CC1C1CO1 (configuration not stated)	inactive	
O=S(=O)(O)C(F)(F)C(F)(F)C(F)(F)C(F)(F)F	inactive	

SMILES	outcome	AC50
O=NN(c1ccccc1)c1ccccc1	inactive	
NS(=O)(=O)C(F)(F)C(F)(F)C(F)(F)C(F)(F)C(F)(F)C(F)(F)C(F)(F)C(F)(F)F		1.8 µM (active)
CC(c1ccc(O)cc1)(c1ccc(O)cc1)c1ccc(O)cc1		50 µM (active)
C=CC(N)=O	inactive	
Cc1cc2c3c(c1)C(c1ccccc1)=N[C@@H](NC(=O)c1ccncc1)C(=O)N3CC2		50 µM (active)
CN(C)CCO	inactive	
Nn1cnnc1	inactive	
Cc1cc(-c2ccc(N)c(C)c2)ccc1N	inactive	
O=C(NC(=O)c1c(F)cccc1F)Nc1cc(Cl)c(OC(F)(F)C(F)F)c(Cl)c1	inactive	
CN(C)c1nc(=O)n(C2CCCCC2)c(=O)n1C	inactive	
O=C(O)C(F)(F)C(F)(F)C(F)(F)C(F)(F)C(F)(F)C(F)(F)C(F)(F)C(F)(F)C(F)(F)F		16.8 µM (active)
c1cc2ccc3cccc4ccc(c1)c2c34	inactive	
C=CC(=O)NCNC(=O)C=C	inactive	
Clc1ccc(C(Cl)(Cl)Cl)cc1	inactive	
O=C(NC(=O)c1cc(F)c(F)cc1Cl)Nc1cc(F)ccc1N1CCC(C(=O)O)CC1	inactive	

The compounds below were run on Cyclin D1 (CCND1), CCND1 (gene 595) (assay: LTEA_HepaRG_CCND1: Life Technologies and Expression Analysis (LTEA) Assay for Cyclin D1 (CCND1) using HepaRG (AID 2283451;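 for AC50: differentiated human HepaRG liver cells in serum-free induction medium; TaqMan qRT-PCR transcript level normalised to ACTB GAPDH and POLR2A housekeeping genes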)). Details: mRNA level, 48 h; actives raise or lower the signal.
In short: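 Differentiated HepaRG cells exposed 48 h in serum-free induction medium to eight half-log concentrations from 100 uM top, 0.5% DMSO, duplicates. CCND1 mRNA measured by Fluidigm TaqMan qRT-PCR, normalised to ACTB, GAPDH, POLR2A; bidirectional fit.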

SMILES	outcome	AC50
CC1=C2C[C@H]3[C@@H](CC=C4C[C@@H](O)CC[C@@]43C)[C@@H]2CC[C@]12O[C@@H]1C[C@H](C)CN[C@H]1[C@H]2C	inactive	
CC#Cc1cc(C)nc(Nc2ccccc2)n1		13.3 µM (active)
CCC(C)(c1ccc(O)cc1)c1ccc(O)cc1	inactive	
Cc1ccccc1CO[C@@H]1C[C@@]2(C(C)C)CC[C@]1(C)O2	inactive	
CCC(=O)O[C@H]1CC[C@H]2[C@@H]3CCC4=CC(=O)CC[C@]4(C)[C@H]3CC[C@]12C	inactive	
Oc1ccc(Cl)cc1Cl	inactive	
CCCCCCCCCc1ccc(O)cc1	inactive	
ClC(Cl)=C(c1ccc(Cl)cc1)c1ccc(Cl)cc1	inactive	
O=S(=O)(O)C(F)(F)C(F)(F)C(F)(F)C(F)(F)C(F)(F)C(F)(F)F	inactive	
Cc1cc(O)ccc1Cl	inactive	
O=C(O)C(F)(F)C(F)(F)C(F)(F)C(F)(F)C(F)(F)C(F)(F)C(F)(F)C(F)(F)F		50 µM (active)
COS(=O)(=O)OC	inactive	
N#Cc1ccc(N(CC(N)=O)CC(F)(F)F)cc1C(F)(F)F	inactive	
CCC(C)(CC)c1cc(NC(=O)c2c(OC)cccc2OC)on1	inactive	
O=C(N[C@H]1CN2CCC1CC2)c1cc2ccoc2cn1	inactive	
O=S(=O)(O)C(F)(F)C(F)(F)C(F)(F)C(F)(F)F	inactive	

SMILES	outcome	AC50
O=NN(c1ccccc1)c1ccccc1	inactive	
NS(=O)(=O)C(F)(F)C(F)(F)C(F)(F)C(F)(F)C(F)(F)C(F)(F)C(F)(F)C(F)(F)F		50 µM (active)
CC(c1ccc(O)cc1)(c1ccc(O)cc1)c1ccc(O)cc1		24.1 µM (active)
C=CC(N)=O	inactive	
Cc1cc2c3c(c1)C(c1ccccc1)=N[C@@H](NC(=O)c1ccncc1)C(=O)N3CC2	inactive	
CN(C)CCO	inactive	
Nn1cnnc1	inactive	
Cc1cc(-c2ccc(N)c(C)c2)ccc1N	inactive	
O=C(NC(=O)c1c(F)cccc1F)Nc1cc(Cl)c(OC(F)(F)C(F)F)c(Cl)c1	inactive	
CN(C)c1nc(=O)n(C2CCCCC2)c(=O)n1C	inactive	
O=C(O)C(F)(F)C(F)(F)C(F)(F)C(F)(F)C(F)(F)C(F)(F)C(F)(F)C(F)(F)C(F)(F)F		12.6 µM (active)
c1cc2ccc3cccc4ccc(c1)c2c34	inactive	
C=CC(=O)NCNC(=O)C=C	inactive	
Clc1ccc(C(Cl)(Cl)Cl)cc1	inactive	
O=C(NC(=O)c1cc(F)c(F)cc1Cl)Nc1cc(F)ccc1N1CCC(C(=O)O)CC1	inactive	
